# A selection: hits, their analogues and other compounds. The true share with any hit is near 0.93%.
# CDC25B CDK2 inh: primary biochemical HTRF screen for blockers of M-phase inducer phosphatase 2 binding to CDK2/cyclin A; P30305+P24941; z-score (test concentration not listed); actives 0.72% (n = 94,000); HTRF CDC25B-CDK2/CyclinA binding, anti-His/anti-Flag; hits give high values; in the data active = z-score above about 3.2
# TAR Tat displ: TAR RNA-Tat peptide displacers, HIV-1, primary screen, biochemical, FRET, FAM/TAMRA-labeled Tat; actives 0.6% (n = 100,000); z-score (test concentration not listed); HIV-1 TAR RNA, Tat peptide displacement FRET; hits give high values; active = z-score of 3 or more in at least 2 runs
# An asterisk follows results filed as active; / = not tested or not shown.
SMILES,CDC25B CDK2 inh,TAR Tat displ
O=c1ccc2cc(S(=O)(=O)NC3CCCc4ccccc43)ccc2[nH]1 (configuration not stated),/,8.6
Cc1ccc(S(=O)(=O)N2CCN(c3nc4ccccc4n4cccc34)CC2)c(C)c1,-1.5,1.4
Cc1ccccc1-c1nc(COc2ccccc2-c2nnc(-c3ccccc3)o2)c(C)o1,/,-0.13
COc1ccc(OC)c(S(=O)(=O)N2CCN(Cc3ccc4c(c3)OCO4)CC2)c1,1.4,0.11
COc1cc(C2CC(=O)N3CN(Cc4ccccc4)CSC3=C2C#N)cc(Br)c1O (configuration not stated),3.5*,0.52
CCOc1ccccc1N1CC(c2nc3ccccc3n2CCCN(C)C)CC1=O (configuration not stated),-1.7,-1
CC(CCc1ccccc1)N1C(=S)NC2C=C(Cl)C=CC21 (configuration not stated),3.6*,/
COc1ccc(S(=O)(=O)Oc2ccc(C)cc2[N+](=O)[O-])cc1OC,-0.99,/
CC(C)OC(=O)Cn1c2ccccc2c2nc3ccccc3nc21,-1.4,2.9
CCn1cnc2cc(NCc3ccco3)ccc21,16*,0.58
CC(C(=O)NCc1ccco1)n1sc2ccccc2c1=O (configuration not stated),-1.8,3.6*
CCOc1cc(CNc2ccc3[nH]c(=O)[nH]c3c2)cc(Cl)c1OCC,7.7*,-2.6
O=C1NS(=O)(=O)c2ccccc2N1Cc1ccccc1,/,0.71
COc1ccc(OCCn2nnc3sc4c(c3c2=O)CCCC4)cc1,0.44,3.3*
Cc1cc(Cl)ccc1OCc1cc(=O)n2nc(-c3ccco3)sc2n1,1.4,13*
O=C1C2C(c3ccccc3)OC3(C(=O)c4ccccc4C3=O)C2C(=O)N1c1ccc(F)c(Cl)c1 (configuration not stated),0.7,1.4
CSc1ccc(C2CC(=O)N3CN(c4ccccc4F)CSC3=C2C#N)cc1 (configuration not stated),0.14,2.3
CCOc1ccc(C2CC(=O)N3CN(Cc4cccnc4)CSC3=C2C#N)cc1 (configuration not stated),6.8*,-2.2
COc1ccc(-c2noc(CC3CCCCC3)n2)cc1OC,16*,1.6
O=C(Cn1nc(-c2ccc3c(c2)OCCO3)ccc1=O)NC1CCCc2ccccc21 (configuration not stated),0.57,0.87
Cc1cc(C)n2c(SCc3ccc(C(=O)c4ccccc4)cc3)nnc2n1,8.3*,1.5
CC(C)CCNC(=O)CCc1nnc2ccc(N3CCN(C)CC3)nn12,/,-0.02
CS(=O)(=O)N1CCCc2ccc(NS(=O)(=O)c3ccccc3Cl)cc21,/,1.4
CC(=O)N1N=C(c2ccc(Br)cc2)OC1Cn1nc(C)cc1C (configuration not stated),/,1.6
Cc1ccc(N2CSC3=C(C#N)C(c4cccs4)CC(=O)N3C2)cc1C (configuration not stated),6.2*,-1.5
SMILES,CDC25B CDK2 inh,TAR Tat displ
FC(F)(F)c1cccc(-c2ccc(-c3nn4c(-c5ccco5)nnc4s3)o2)c1,1.4,/
CCOC(=O)c1cc(CO)cc(C(=O)OCC)c1,-2,/
CCN1C(=O)c2cccc3c(NC(=O)c4ccc(Cl)s4)ccc1c23,16*,/
CCOC(=O)c1c(N)n(-c2ccc(C)c(C)c2)c2nc3ccccc3nc12,-2.2,1.6
COc1cc2occ(-c3cc4c(cc3OC)OCO4)c(=O)c2cc1OC,/,0.74
CCN(c1ccc(OC)cc1)S(=O)(=O)c1cn(C)cn1,/,2
O=C(O)c1c[nH]c2c(ccc3ccccc32)c1=O,1.8,9.3*
COc1cccc(-c2nc3c(c(=O)[nH]2)Cc2ccccc2O3)c1O,-0.88,1.9
Cc1ccc(SCC(=O)OCc2cc(=O)n3nc(-c4cccs4)sc3n2)cc1,/,0.74
O=C1CSc2ccc(S(=O)(=O)N3CCN(c4ccccn4)CC3)cc2N1,/,0.5
CN(C)c1nc(N)c([N+](=O)[O-])c(N2CCC(Cc3ccccc3)CC2)n1,/,0.29
O=c1cc(O)c2sc3nc(-c4ccncc4)ccc3c2[nH]1,2.5,15*
O=C(NCCN1CCOCC1)c1cnn2c3c(cnc12)CCCCCC3,/,0.19
COc1ccc(C2CC(=O)Nc3nc(N)[nH]c(=O)c32)cc1 (configuration not stated),1.2,0.84
CCCSCCCN1C(=O)Cn2cccc2C1C(=O)NC1CCC(C)CC1 (configuration not stated),-0.88,2.2
CCOC(=O)COc1ccccc1C(O)C#N (configuration not stated),-1.9,/
